The supplement of paper PMC8007513
Structures can show the parent of a compound that is named as a salt. ± gives the standard error. Screen size: about 1,300 compounds; about 75 (6%) showed an effect of 50% or more. For the sample, strong results were picked, then their nearest neighbours and some compounds at random.

Test system: Trichoderma virens ATCC 9645
Experiment: growth yield (OD600) relative to untreated control; higher = less growth inhibition
Conditions: compound concentration: 100 uM
Outline: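 Spores of Trichoderma virens ATCC 9645, taken from potato dextrose agar plates grown for 7 days, were suspended at 15,000 spores ml^−1 in potato dextrose broth. In 96-well plates, 100 μl aliquots held library compounds at 100 μM final, either alone or together with a biocide at 200 ng ml^−1, and were grown at 30 °C. A BioTek EL800 read OD600 at 40 h and 72 h. Growth values are given relative to the control lacking both agents and are means of duplicate screens.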

Compound	growth yield (40 h)	growth yield (72 h)
CN(C)CCOC(c1ccc(Cl)cc1)c1ccccn1 (stereo not drawn) [Carbinoxamine maleate salt]	97.7 ± 4.3%	97.8 ± 2.6%
CSc1ccc2c(c1)C(N1CCN(C)CC1)Cc1ccccc1S2 (stereo not drawn) [Methiothepin maleate]	43.5 ± 3.5%	75.4 ± 3.2%
COc1ccc(C(=O)NCc2ccc(OCCN(C)C)cc2)cc1OC [Itopride]	105 ± 5.7%	105 ± 3.7%
OCCOCCN1CCN(C2=Nc3ccccc3Sc3ccccc32)CC1 [Quetiapine hemifumarate]	108 ± 15%	106 ± 12%
Nc1nc2c(ncn2COCCO)c(=O)[nH]1 [Acyclovir]	103.7 ± 0.48%	101 ± 1.7%
CCOC(=O)O[C@]1(C(=O)COC(=O)CC)CC[C@H]2[C@@H]3CCC4=CC(=O)C=C[C@]4(C)[C@H]3[C@@H](O)C[C@@]21C [Prednicarbate]	118 ± 3%	114 ± 2.8%
O=C(Cn1ccnc1[N+](=O)[O-])NCCO [Etanidazole]	101 ± 2.2%	98 ± 1.9%
N=C(N)NCc1cccc(I)c1 [Iobenguane sulfate]	105 ± 1.9%	106 ± 1.1%
CC1(C)O[C@@H]2C[C@H]3[C@@H]4CCC5=CC(=O)C=C[C@]5(C)[C@H]4[C@@H](O)C[C@]3(C)[C@]2(C(=O)CO)O1 [Desonide]	109 ± 11%	98.7 ± 6.6%
Cc1cnc(C(=O)NCCc2ccc(S(=O)(=O)NC(=O)NC3CCCCC3)cc2)cn1 [Glipizide]	103.7 ± 0.48%	104.3 ± 0.52%
COc1cc(N)c(Cl)cc1C(=O)NC1CCN(CCCOc2ccc(F)cc2)CC1OC (stereo not drawn) [Cisapride]	108%	109%
C[C@@H]1C[C@H]2[C@@H]3C[C@H](F)C4=CC(=O)C=C[C@]4(C)[C@@]3(F)[C@@H](O)C[C@]2(C)[C@@]1(O)C(=O)COC(=O)C(C)(C)C [Flumethasone pivalate]	106 ± 7.2%	104 ± 5.3%
O=C1c2cccc(O)c2C(=O)c2c(O)cccc21 [1,8-Dihydroxyanthraquinone]	85.8 ± 11%	87.2 ± 8.7%
CO[C@@]1(NC(=O)C(C(=O)O)c2ccc(O)cc2)C(=O)N2C(C(=O)O)=C(CSc3nnnn3C)CO[C@@H]21 (stereo partly drawn) [Moxalactam disodium salt]	96.1 ± 0.16%	92.71 ± 0.63%
CCOC(=O)N1CCC(=C2c3ccc(Cl)cc3CCc3cccnc32)CC1 [Loratadine]	19.2 ± 12%	73.6%
C#Cc1cccc(Nc2ncnc3cc(OCCOC)c(OCCOC)cc23)c1 [Erlotinib]	108%	105%
CCCCNc1ccc(C(=O)OCCN(C)C)cc1	99.752 ± 2.2e-14%	102 ± 3.4%
CN1CCN(C2=Nc3cc(Cl)ccc3Nc3ccccc32)CC1 [Clozapine]	102 ± 2.4%	104.77 ± 0.1%
CC(C)(C)NC(=O)[C@H]1CC[C@H]2[C@@H]3CC[C@H]4NC(=O)C=C[C@]4(C)[C@H]3CC[C@]12C [Finasteride]	84 ± 5.9%	81.1 ± 2%
COc1ccc2[nH]c([S+]([O-])Cc3ncc(C)c(OC)c3C)nc2n1 (stereo not drawn) [Tenatoprazole]	98.8 ± 4.8%	102 ± 1.6%
COC(=O)[C@H](c1ccccc1Cl)N1CCc2sccc2C1 [Clopidogrel]	76.9 ± 1.6%	82 ± 1.1%
CN(C)c1ccc(O)c2c1C[C@H]1C[C@H]3[C@H](N(C)C)C(O)=C(C(N)=O)C(=O)[C@@]3(O)C(O)=C1C2=O [Minocycline hydrochloride]	95.3 ± 0.64%	97.4 ± 2%

Compound	growth yield (40 h)	growth yield (72 h)
CN1CCCN=C1/C=C/c1cccc(O)c1 [Oxantel pamoate]	93.4 ± 0.64%	99.8 ± 1.1%
CC(=O)NCCCS(=O)(=O)O [Acamprosate calcium]	98.32 ± 0.48%	95.9 ± 1.7%
CCN(CC)CCOC(=O)C1(c2ccc([N+](=O)[O-])cc2)CCCC1 [Nitrocaramiphen hydrochloride]	101%	103.3 ± 0.52%
OCCN1C[C@H](O)[C@@H](O)[C@H](O)[C@H]1CO [Miglitol]	101 ± 3%	103 ± 3.1%
OCCN1CCN(CC/C=C2/c3ccccc3Sc3ccc(Cl)cc32)CC1 [Zuclopenthixol dihydrochloride]	15.1 ± 1.8%	60.4 ± 5.7%
CO[C@@]1(NC(=O)Cc2cccs2)C(=O)N2C(C(=O)O)=C(COC(N)=O)CS[C@@H]21 [Cefoxitin sodium salt]	94.4 ± 3.5%	94.8 ± 1.9%
CCN(CC)C(=S)SSC(=S)N(CC)CC [Disulfiram]	27.2 ± 17%	67.8 ± 12%
Clc1cc(Cl)c(OCC#CI)cc1Cl [Haloprogin]	6.04 ± 1.6%	5.14 ± 0.73%
CCCCc1ncc(/C=C(\Cc2cccs2)C(=O)O)n1Cc1ccc(C(=O)O)cc1 [Eprosartan mesylate]	98.3 ± 5.6%	94.08 ± 0.94%
Clc1ccc(C(Cn2ccnc2)OCc2ccsc2Cl)c(Cl)c1 (stereo not drawn) [Tioconazole]	2.22 ± 1.6%	1.89 ± 0.84%
COc1c(O[C@@H]2O[C@H](CO)[C@@H](O)[C@H](O)[C@H]2O)cc2c(c1OC)-c1ccc(SC)c(=O)cc1[C@@H](NC(C)=O)CC2 [Thiocolchicoside]	101 ± 1.4%	103 ± 2.2%
CCCCc1ccc2[nH]c(NC(=O)OC)nc2c1 [Parbendazole]	53.4 ± 1.9%	95.9 ± 10%
CCCCC(C)(O)C/C=C/[C@H]1[C@H](O)CC(=O)[C@@H]1CCCCCCC(=O)OC (mixture of isomers) [Misoprostol]	105 ± 1.3%	109 ± 4.1%
CC(C)(C)NC(=O)[C@@H]1C[C@@H]2CCCC[C@@H]2CN1C[C@@H](O)[C@H](Cc1ccccc1)NC(=O)[C@H](CC(N)=O)NC(=O)c1ccc2ccccc2n1 [Saquinavir mesylate]	110 ± 3.3%	107 ± 3.1%
Oc1ccc(OCc2ccccc2)cc1 [Monobenzone]	48.6 ± 0.64%	53.3 ± 1.7%
O=C1c2c(O)ccc(O)c2C(=O)c2c(NCCNCCO)ccc(NCCNCCO)c21 [Mitoxantrone dihydrochloride]	2.86 ± 2.9%	0.21 ± 0.21%
CC1CC(OC(=O)c2ccccc2O)CC(C)(C)C1 (stereo not drawn) [Homosalate]	109 ± 3.2%	105.8 ± 0.32%
Cc1cc(NS(=O)(=O)c2ccc(N)cc2)no1 [Sulfamethoxazole]	40 ± 4.8%	82.9 ± 2.1%
CC(=O)Oc1cc(C(F)(F)F)ccc1C(=O)O [Triflusal]	94.5 ± 2.4%	91.77 ± 0.32%
COC(=O)CCc1ccc(OCC(O)CNC(C)C)cc1 (stereo not drawn) [Esmolol hydrochloride]	105 ± 4.6%	100 ± 1.5%
CN(C)[C@@H]1C(O)=C(C(N)=O)C(=O)[C@@]2(O)C(O)=C3C(=O)c4c(O)ccc(Cl)c4[C@@](C)(O)[C@H]3C[C@@H]12 [Chlortetracycline hydrochloride]	90.54 ± 0.32%	90.93 ± 0.32%
CC(Cc1cccc(C(F)(F)F)c1)NCCOC(=O)c1ccccc1 (stereo not drawn) [Benfluorex]	83.5 ± 3.5%	95.9 ± 1.9%

Compound	growth yield (40 h)	growth yield (72 h)
Nc1nc(NC2CC2)c2ncn([C@H]3C=C[C@@H](CO)C3)c2n1 [Abacavir Sulfate]	97.2 ± 2.5%	98.48 ± 0.1%
CCC1(c2ccccc2)NC(=O)N(C)C1=O (stereo not drawn) [Mephenytoin]	110 ± 4.9%	102 ± 4.5%
Nc1ccccc1S(N)(=O)=O [2-Aminobenzenesulfonamide]	93.7 ± 1.6%	94.39 ± 0.63%
Cc1ccc(O)c([C@H](CCN(C(C)C)C(C)C)c2ccccc2)c1 [Tolterodine tartrate]	96.7 ± 2.7%	97.95 ± 0.42%
CCN(CC)CCOc1ccc(C(=C(Cl)c2ccccc2)c2ccccc2)cc1 [Clomiphene citrate (Z,E)]	1.75 ± 1.1%	2.2 ± 0.1%
CCCCCNC(=N)N/N=C/c1c[nH]c2ccc(OC)cc12 [Tegaserod maleate]	5.24 ± 0.16%	3.88 ± 0.52%
CCCCOc1cc(C(=O)NCCN(CC)CC)c2ccccc2n1 [Dibucaine]	101.02 ± 1e-14%	98.37 ± 0.21%
CN1CCC(=C2c3ccccc3Sc3ccccc32)CC1 [Pimethixene maleate]	85.77 ± 0.64%	95.2 ± 1.9%
O=C1CN(/N=C/c2ccc(-c3ccc([N+](=O)[O-])cc3)o2)C(=O)N1 [Dantrolene sodium salt]	93.4 ± 2.2%	99.7 ± 1.4%
c1ccc(-c2ccc(C(c3ccccc3)n3ccnc3)cc2)cc1 (stereo not drawn) [Bifonazole]	2.86 ± 1.9%	1.99 ± 0.94%
CC(COc1ccccc1)NC(C)C(O)c1ccc(O)cc1 (stereo not drawn) [Isoxsuprine hydrochloride]	101 ± 1.1%	98.6 ± 2.3%
CN(c1nccc(=O)[nH]1)C1CCN(c2nc3ccccc3n2Cc2ccc(F)cc2)CC1 [Mizolastine]	94.5 ± 2.4%	96 ± 2.6%
O=C(O)Cc1sc(-c2ccccc2)nc1-c1ccc(Cl)cc1 [Fentiazac]	63.1 ± 4.3%	88.8 ± 4.9%
CN(Cc1cc(Br)cc(Br)c1N)C1CCCCC1 [Bromhexine hydrochloride]	99 ± 1.1%	98.2 ± 1.9%
O=c1[nH]c(=O)n([C@H]2C[C@H](O)[C@@H](CO)O2)cc1I [Idoxuridine]	102 ± 3.8%	99.4 ± 3.1%
CC(C)NCC(O)c1ccc2ccccc2c1 (stereo not drawn) [Pronethalol hydrochloride]	98.6 ± 2.1%	99.3 ± 2%
O=C1NCCN1CCN1CCC(c2cn(-c3ccc(F)cc3)c3ccc(Cl)cc23)CC1 [Sertindole]	34.5 ± 20%	111 ± 2.4%
CN(C)CCOC(c1ccccc1)c1ccccc1 [Diphenhydramine hydrochloride]	99.9 ± 5.2%	99.4 ± 3.1%
Cc1cc(CC(=O)O)n(C)c1C(=O)c1ccc(Cl)cc1 [Zomepirac sodium salt]	93.7 ± 5.7%	88 ± 3.9%
CCOCCn1c(N2CCCN(C)CC2)nc2ccccc21 [Emedastine]	98.96 ± 0.16%	96.9 ± 2.7%
